Measured values as given in the supplement of paper PMC3616981.
± gives the standard deviation of the averaged measurements.

Compound: CC(C)c1cccc(C(C)C)c1N1C(=O)c2ccc(O)cc2C1=O
Assay: BioMAP readout fold decrease vs vehicle (vehicle/treated); higher = stronger decrease of the readout vs vehicle (values <1 mean increase)
Method: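 BioSeek BioMAP human primary cell (co-)culture systems (3C, 4H, LPS, SAg, BE3C, CASM3C, hDFCGF, KF3CT) treated with 5HPP-33 at 1.48, 4.44, 13.3 and 40 µM. Read-outs are protein levels by ELISA, proliferation and SRB total protein. Duplicate rows per assay are averaged as replicates. Tested in ToxCast Phase II for this study; exposure time not stated.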
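Note: Co-cultures of keratinocytes, bronchial epithelial and smooth muscle cells, fibroblasts, HUVECs and PBMCs under stimuli like LPS, TNF-α, IFN-γ, IL-1β, TGF-β or EGF, SRB reflecting cytotoxicity.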

Row | Target | BioMAP readout fold decrease (1.48 µM) | BioMAP readout fold decrease (4.44 µM) | BioMAP readout fold decrease (13.3 µM) | BioMAP readout fold decrease (40 µM)
1 | LPS_IL8 | 1.07 ± 0.0052 | 0.942 ± 0.0096 | 0.805 ± 0.015 | 1.02 ± 0.053
2 | CASM3C_LDLR | 1.1 ± 0.017 | 1.188 ± 0.002 | 0.969 ± 0.038 | 2.21 ± 0.034
3 | BE3C_uPAR | 1.02 ± 0.013 | 1.0603 ± 0.00083 | 1.1 ± 0.012 | 1.26 ± 0.022
4 | KF3CT_uPA | 1.016 ± 0.0099 | 1.015 ± 0.01 | 0.969 ± 0.012 | 2.15 ± 0.47
5 | CASM3C_TissueFactor | 1.0008 ± 0.00028 | 1.023 ± 0.0054 | 1.04 ± 0.026 | 1.22 ± 0.015
6 | 3C_hLADR | 1.04 ± 0.038 | 1.55 ± 0.048 | 4.27 ± 0.47 | 7.36 ± 0.11
7 | SAg_CD40 | 1.164 ± 0.003 | 1.39 ± 0.092 | 1.94 ± 0.027 | 5.89 ± 0.36
8 | 3C_MCP1 | 1.04 ± 0.015 | 0.986 ± 0.0064 | 0.8619 ± 0.0073 | 0.919 ± 0.018
9 | SAg_IL8 | 1.12 ± 0.039 | 1.19 ± 0.029 | 0.963 ± 0.026 | 1.36 ± 0.052
10 | 3C_SRB | 0.983 ± 0.018 | 1.13 ± 0.012 | 1.46 ± 0.018 | 2.09 ± 0.16
11 | SAg_CD38 | 1.01 ± 0.025 | 1.34 ± 0.061 | 2.26 ± 0.16 | 5.07 ± 0.81
12 | 4H_VEGFRII | 1.07 ± 0.028 | 1.03 ± 0.021 | 1.2 ± 0.076 | 1.45 ± 0.069
13 | CASM3C_MCP1 | 1.07 ± 0.045 | 1.137 ± 0.0029 | 1 ± 0.016 | 0.9734 ± 0.002
14 | SAg_PBMCCytotoxicity | 0.998 ± 0.065 | 1.01 ± 0.078 | 0.879 ± 0.028 | 0.894 ± 0.028
15 | CASM3C_MIG | 0.9799 ± 0.0029 | 0.9517 ± 0.009 | 0.96395 ± 0.0005 | 1.03 ± 0.015
16 | BE3C_MMP1 | 1.073 ± 0.0092 | 1.01 ± 0.017 | 0.9184 ± 0.0038 | 0.854 ± 0.0042
17 | 3C_TissueFactor | 0.903 ± 0.018 | 0.906 ± 0.021 | 0.943 ± 0.014 | 1.43 ± 0.2
18 | KF3CT_SRB | 1.012 ± 0.0046 | 1.011 ± 0.0045 | 1.0454 ± 0.00028 | 1.53 ± 0.21
19 | CASM3C_VCAM1 | 1.05 ± 0.029 | 1.0767 ± 0.00049 | 1.19 ± 0.023 | 1.55 ± 0.021
20 | CASM3C_HLADR | 0.895 ± 0.021 | 0.797 ± 0.061 | 1.41 ± 0.07 | 2.61 ± 0.45
21 | hDFCGF_MIG | 1.01 ± 0.012 | 1.01 ± 0.0026 | 1.02 ± 0.027 | 1.42 ± 0.031
22 | hDFCGF_VCAM1 | 1.18 ± 0.2 | 1.32 ± 0.063 | 2.03 ± 0.15 | 4.4 ± 0.3
23 | 3C_Eselectin | 1.04 ± 0.051 | 1.056 ± 0.0015 | 0.99 ± 0.023 | 1.39 ± 0.034
24 | LPS_IL1a | 0.781 ± 0.039 | 0.8356 ± 0.0034 | 0.965 ± 0.057 | 1.56 ± 0.039
